Source: PubChem BioAssay
This is one part of a sample in which hits are shown more often than they occur.
PDI inh = PDI (human) enzyme inhibition; P07237; PDI insulin aggregation turbidity, A650, 90 min; inhibition, % at 10 µM; 350,000 compounds, 0.052% hits; AID 588391;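 active = mean inhibition across replicates of 30% or more, whatever share of single replicates reach that level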
CendR NRP1 mod = NRP-1/CendR interaction modulation; O14786; FAM-RPARPAR peptide binding to NRP-1, fluorescence polarization; inhibition, % at 25 µM; 360,000 compounds, 0.85% hits;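 active = inhibition or corrected inhibition above about 18%, plus a signal ratio from 0.5 to 1.5, limit read from the data, passing the limit was not always enough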
PglD DTNB = inhibitors of Campylobacter jejuni PglD acetyltransferase | 360,000 compounds, 0.098% hits | AID 602405 | inhibition, % at 12.5 µM | purified PglD enzyme, DTNB colorimetric CoA detection; in the data active = inhibition above about 16%, passing the limit was not always enough
ALR H2O2 inh = blocks human ALR sulfhydryl oxidase activity. P55789. purified ALR, DTT oxidation, H2O2 HRP-luminol luminescence. inhibition, % (concentration not given with the values). 290,000 compounds, 3.8% hits;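 active = mean replicate inhibition above about 79%, with every replicate also reaching it, limit read from the data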
ARNT-TACC3 inh = disruptors of human ARNT/TACC3 interaction | AlphaScreen His-ARNT PAS-B/GST-TACC3 binding, luminescence; TACC3 fragment carries E629A point mutation | 390,000 compounds, 0.66% hits | inhibition, % at 9.99 µM | Q9Y6A5;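 active = mean inhibition of replicates at least 50% and at least half of replicates each reaching 50%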;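 also: 0% = complete ARNT plus TACC3 wells and 100% = ARNT alone without TACC3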
ERp5 block = inhibitors of human ERp5 | 350,000 compounds, 0.05% hits | ERp5 insulin aggregation, absorbance 650 nm, 90 min | inhibition, % at 9.99 µM;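 active = mean replicate inhibition above about 25%, with every replicate also reaching it, limit read from the data, passing the limit was not always enough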
Target sequence (Q15084 whole entry, looked up): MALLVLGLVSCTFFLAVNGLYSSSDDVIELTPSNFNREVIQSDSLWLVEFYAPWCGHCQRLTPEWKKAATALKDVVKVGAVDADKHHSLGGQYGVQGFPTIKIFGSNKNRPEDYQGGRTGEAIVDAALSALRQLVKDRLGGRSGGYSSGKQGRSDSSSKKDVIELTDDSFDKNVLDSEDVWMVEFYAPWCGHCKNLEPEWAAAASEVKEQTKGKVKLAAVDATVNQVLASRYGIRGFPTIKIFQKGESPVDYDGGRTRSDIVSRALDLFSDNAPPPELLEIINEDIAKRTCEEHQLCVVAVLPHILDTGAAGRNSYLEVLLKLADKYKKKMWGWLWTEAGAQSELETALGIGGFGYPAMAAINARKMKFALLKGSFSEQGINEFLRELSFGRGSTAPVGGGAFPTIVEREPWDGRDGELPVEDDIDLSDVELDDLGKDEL
* hit, by the source's call; ? = inconclusive; nt = no result shown.

SMILES	PDI inh	CendR NRP1 mod	PglD DTNB	ALR H2O2 inh	ARNT-TACC3 inh	ERp5 block
CCOC(=O)C1=C(CSc2nccn2C)NC(=O)NC1c1cc(C)ccc1C (stereo unspecified)	5	26*	8	-6	23	-2
C[C@@H]1CN([C@@H](C)CO)C(=O)c2cc(NS(=O)(=O)c3cccs3)ccc2O[C@@H](C)CCCCO[C@H]1CN(C)C(=O)CCCN(C)C	nt	nt	1	nt	5	0
CCN(CCNC(=O)C1CCCN(S(=O)(=O)c2cnc[nH]2)C1)c1ccccc1 (stereo unspecified)	0	-7	4	98*	-9	-8
O=C([C@@H]1[C@@H](CO)[C@@H]2Cn3c(ccc(-c4ccccc4F)c3=O)[C@H]1N2C(=O)C1CC1)N1CCOCC1	nt	nt	2	nt	2	4
NC(=O)c1ccsc1N	nt	nt	nt	98*	nt	nt
O=C(NC[C@H]1[C@H](c2ccccc2)[C@H](CO)N1C(=O)Cc1ccncc1)C1CCC1	nt	nt	2	nt	-1	-3
CCOc1ccc(-c2nc(CSCC(=O)NC3CCCc4ccccc43)c(C)o2)cc1 (stereo unspecified)	-2	11	-5	96*	-2	nt
COCC(=O)Nc1ccc2c(c1)[C@H]1C[C@H](CC(=O)NCc3cc(F)ccc3F)O[C@@H](CO)[C@H]1O2	nt	nt	7	nt	0	nt
Cc1noc(C)c1CSCC(=O)NC1=NCCS1	-1	-7	-1	97*	-8	nt
CC(C)CN(C(=O)COC(=O)c1c(Cl)ccc(Cl)c1Cl)C1CCS(=O)(=O)C1 (stereo unspecified)	1	-4	0	-60	0	-6
COc1ccc(NC(=O)Nc2ccc3c(c2)C(=O)N([C@@H](C)CO)C[C@@H](C)[C@H](CN(C)C(=O)Nc2ccccc2)O3)cc1	nt	nt	2	nt	-11	-5
C/C(=N\NC(=O)COc1ccccc1)c1ccc(O)cc1	2	0	nt	100*	7	4
COc1cc(/C=N/NC(=O)c2cccc(N3CCCC3=O)c2)ccc1O	-2	4	8	100*	1	1
CN(C)c1ccc(CN(C(=O)c2ccco2)C2CCS(=O)(=O)C2)cc1 (stereo unspecified)	-11	-5	1	82*	nt	4
C[C@H]1CN([C@@H](C)CO)C(=O)c2c(c3ccccc3n2C)-c2ccccc2CO[C@H]1CN(C)C(=O)c1ccc(F)cc1	nt	nt	0	nt	-9	-6
COc1ccccc1CNC(=O)C[C@H]1CC[C@H]2[C@@H](COC[C@H](O)CN2C(=O)Nc2ccc(C(F)(F)F)cc2)O1	nt	nt	6	nt	3	-3
CO[C@@H](CN(C)C(=O)c1cnccn1)[C@@H](C)CN([C@@H](C)CO)S(=O)(=O)c1ccc(C)cc1	nt	nt	-1	nt	0	1
CO[C@@H]1CN(C)C(=O)c2ccc(NS(C)(=O)=O)cc2OC[C@H](C)N(Cc2cncnc2)C[C@@H]1C	nt	nt	5	nt	nt	-15
CN1C(=O)c2cc(NC(=O)Cc3cccs3)ccc2OC[C@@H]2O[C@@H](CC(=O)NCC3CCCCC3)CC[C@H]21	nt	nt	2	nt	-5	-1
CC(C)CC#Cc1ccc2c(c1)O[C@@H](CN(C)C(=O)c1ccccn1)[C@@H](C)CN([C@@H](C)CO)S2(=O)=O	nt	nt	-1	nt	1	45*
CCSc1nnc(NC(=O)c2cccc(S(=O)(=O)N(C)c3ccccc3)c2)s1	-3	7	nt	94*	-10	nt
O=C(NC1CCCCC1)N[C@@H]1CC[C@@H](CCNS(=O)(=O)c2ccccc2)O[C@@H]1CO	nt	nt	-2	nt	-6	1
Cc1cc2nc(Sc3c([N+](=O)[O-])nc(C)n3Cc3ccccc3)[nH]c2cc1C	3	1	nt	97*	-10	10
CC(=O)c1c(C)[nH]c(C(=O)NCc2ccccc2)c1C	-10	-2	3	3	-5	nt
CN(C)CC#Cc1ccc([C@@H]2[C@H]3CN(C(=O)C4CCCC4)CCCCN3[C@H]2CO)cc1	nt	nt	2	nt	7	24
SMILES	PDI inh	CendR NRP1 mod	PglD DTNB	ALR H2O2 inh	ARNT-TACC3 inh	ERp5 block
O=C(NNC(=O)c1ccccn1)c1cccc([N+](=O)[O-])c1	7	-1	nt	?	67*	3
S=c1[nH]nc(-c2ccco2)n1/N=C/C=C/c1ccccc1	2	-8	-10	98*	-4	nt
CC1Cc2nc(SCC(=O)Nc3ccc(F)cc3)n(C)c(=O)c2S1 (stereo unspecified)	9	-2	nt	98*	-3	nt
Cc1ccc(-c2nc3c(c(=O)[nH]c(=O)n3CC(C)C)n2CC(C)C)cc1[N+](=O)[O-]	4	-6	nt	nt	-2	4
Cn1nc(-c2ccc(Cl)cc2)c2cc(C(=O)NCCCN3CCOCC3)sc21	6	7	-6	95*	31	nt
Cc1ccccc1C(=O)NCC(=O)NNC(=S)NC(=O)c1ccccc1	1	0	1	98*	12	nt
CCOc1ccccc1NC(=S)N1CCN(c2ccc(O)cc2)CC1	-9	4	-1	99*	-14	-1
COc1nc(Nc2ccc(O)cc2)nc(OC(C(F)(F)F)C(F)(F)F)n1	-12	6	-4	99*	nt	nt
CCN(CCCNS(=O)(=O)c1ccc2c(c1)oc(=O)n2C)c1cccc(C)c1	nt	6	1	97*	-7	1
COC(=O)C[C@@H]1C[C@H]2c3cc(NC(=O)Cc4ccncc4)ccc3O[C@H]2[C@H](CO)O1	nt	nt	2	nt	5	-6
O=C(Cc1cccs1)N1CCN=C1SCc1ccccc1Cl	10	-14	nt	nt	-3	-2
O=C(NCCCN1CCOCC1)c1cc(-c2ccc(O)cc2)on1	nt	5	1	98*	0	1
C[C@@H]1CCCCO[C@H](CN(C)Cc2ccc(C(=O)O)cc2)[C@H](C)CN([C@H](C)CO)C(=O)c2cc(NC(=O)c3ccncc3)ccc2O1	nt	nt	1	nt	-15	-8
CCC(=O)N(C)C[C@@H]1Oc2ncc(-c3ccc(C#N)cc3)cc2C(=O)N([C@H](C)CO)C[C@@H]1C	nt	nt	-4	nt	-6	0
C[C@@H]1CN([C@@H](C)CO)C(=O)CCCn2cc(nn2)CO[C@@H]1CN(C)Cc1ccc(O)cc1	nt	nt	-3	nt	-2	0
CCCCNC(=O)C1c2ccccc2OCC(=O)N1Cc1ccc2c(c1)OCO2 (stereo unspecified)	nt	19*	nt	nt	nt	-11
CCCN(C)C[C@@H]1Oc2cc(-c3cncnc3)ccc2S(=O)(=O)N([C@@H](C)CO)C[C@@H]1C	nt	nt	16*	nt	nt	nt
O=C(NCC1CCCO1)c1nn2c(C(F)(F)F)cc(-c3cc(Br)cs3)nc2c1Br (stereo unspecified)	-16	35*	3	-4	-3	1
CCCN(C)C[C@H]1OCCCC[C@H](C)Oc2ccc(NS(=O)(=O)c3ccccc3)cc2C(=O)N([C@H](C)CO)C[C@H]1C	nt	nt	0	nt	31	-5
CO[C@@H]1CN(C)C(=O)c2ccc(NC(=O)c3ccccc3F)cc2OC[C@H](C)NC[C@@H]1C	nt	nt	-1	nt	-7	1
CCOc1ccc(/C=c2\sc3nc(-c4ccco4)nn3c2=O)cc1OCC	-2	-32	-8	18	-5	nt
Nc1cc([N+](=O)[O-])ccc1Nc1ccccc1	19	-36	nt	99*	nt	-6
CO[C@H]1CN(C)C(=O)c2cc(NC(=O)C3CCOCC3)ccc2OC[C@@H](C)N(Cc2cccnc2)C[C@H]1C	nt	nt	2	nt	-5	3
Cc1ccc(-n2c(-c3ccc(Cl)cc3)n[nH]c2=S)c(C)c1	4	10	6	87*	-1	1
